Holding throughout (test): yeast three-hybrid, YBZ-1, SC-Leu-His + 0.5 mM 3-AT, 4 days
Holding throughout (conditions): tags: N-Gal4 AD-HA kept; label: inside an RPR1-promoter hybrid RNA with tandem MS2 sites; ssRNA

One test addresses PUM1 PUF domain R3-YFV (Homo sapiens, UniProt Q14671 828-1176, C935Y;R936F;Q939V). The gist of the method: (§1)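 Each repeat of the Pumilio-1 PUF domain was randomized at its three base-contacting residues, and these libraries were co-expressed from a centromeric plasmid with matching RNA elements in strain YBZ-1. After four days on SC-Leu (input) or SC-Leu-His + 0.5 mM 3-AT (selection), the repeat regions were PCR-amplified and Illumina-sequenced. The interaction score compares variant frequency between input and selection as a log change, computed in log2 with a pseudocount of 1 for absent variants.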

In a further test the target is PUM1 PUF domain R3-LFN (Homo sapiens, UniProt Q14671 828-1176, C935L;R936F;Q939N). The gist of the method: as §1
PUM1 PUF domain R3-LFN, sequence (Q14671 828-1176 C935L/R936F/Q939N): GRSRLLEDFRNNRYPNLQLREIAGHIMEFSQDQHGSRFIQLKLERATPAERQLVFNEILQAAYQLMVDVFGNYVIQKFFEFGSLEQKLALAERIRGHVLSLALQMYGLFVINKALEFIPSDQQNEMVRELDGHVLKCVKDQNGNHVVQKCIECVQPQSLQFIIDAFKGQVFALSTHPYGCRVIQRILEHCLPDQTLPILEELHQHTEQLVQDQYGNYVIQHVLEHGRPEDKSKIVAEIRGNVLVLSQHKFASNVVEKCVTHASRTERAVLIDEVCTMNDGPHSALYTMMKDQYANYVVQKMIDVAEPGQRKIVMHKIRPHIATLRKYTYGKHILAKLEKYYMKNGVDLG
A further test addresses PUM1 PUF domain R8-LFN (Homo sapiens, UniProt Q14671 828-1176, N1122L;Y1123F;Q1126N). The gist of the method:
as §1

The target of the next test is PUM1 PUF domain R3-RTA (Homo sapiens, UniProt Q14671 828-1176, C935R;R936T;Q939A). The gist of the method:
as §1

For another test, the target named is PUM1 PUF domain R4-RVF (Homo sapiens, UniProt Q14671 828-1176, N971R;H972V;Q975F). The gist of the method: as §1
PUM1 PUF domain R4-RVF, sequence (Q14671 828-1176 N971R/H972V/Q975F): as the sequence (Q14671 828-1176 C935L/R936F/Q939N) above, with L108C, F109R, N112Q, N144R, H145V, Q148F counted along it
For the next test, the target named is PUM1 PUF domain R5-PRV (Homo sapiens, UniProt Q14671 828-1176, C1007P;Q1011V). The gist of the method:
as §1

PUM1 PUF domain R3-YFV, sequence (Q14671 828-1176 C935Y/R936F/Q939V): as the sequence (Q14671 828-1176 C935L/R936F/Q939N) above, with L108Y, N112V counted along it
PUM1 PUF domain R8-LFN, sequence (Q14671 828-1176 N1122L/Y1123F/Q1126N): as the sequence (Q14671 828-1176 C935L/R936F/Q939N) above, with L108C, F109R, N112Q, N295L, Y296F, Q299N counted along it
PUM1 PUF domain R5-PRV, sequence (Q14671 828-1176 C1007P/Q1011V): as the sequence (Q14671 828-1176 C935L/R936F/Q939N) above, with L108C, F109R, N112Q, C180P, Q184V counted along it
PUM1 PUF domain R3-RTA, sequence (Q14671 828-1176 C935R/R936T/Q939A): as the sequence (Q14671 828-1176 C935L/R936F/Q939N) above, with L108R, F109T, N112A counted along it

As to “GGCUAGAACUAGUGGAUCCCCCGGCGCCCGGCGGCUCGAGCCCGGGUAAGUGUAAGUAGUCUGCAUGCCGCCGGGCGCCAUGCCUGCAGGUCGACUCUAGAAAACAUG”, the binding signal in the test with PUM1 PUF domain R3-YFV is 4.24 log2 enrichment (interaction score); in the test with PUM1 PUF domain R3-LFN, 5.99 log2 enrichment (interaction score).
As to “GGCUAGAACUAGUGGAUCCCCCGGCGCCCGGCGGCUCGAGCCCGGGUAAGCGUAAAUAGUCUGCAUGCCGCCGGGCGCCAUGCCUGCAGGUCGACUCUAGAAAACAUG”, the binding signal with PUM1 PUF domain R8-LFN was 2.16 log2 enrichment (interaction score).
As to “GGCUAGAACUAGUGGAUCCCCCGGCGCCCGGCGGCUCGAGCCCGGGUAAGUGUAAUUAGUCUGCAUGCCGCCGGGCGCCAUGCCUGCAGGUCGACUCUAGAAAACAUG”, the binding signal is 3.27 log2 enrichment (interaction score) with PUM1 PUF domain R3-RTA and 0.45 log2 enrichment (interaction score) in the test with PUM1 PUF domain R3-YFV.
On to “GGCUAGAACUAGUGGAUCCCCCGGCGCCCGGCGGCUCGAGCCCGGGUAAGUGUAAAUAGUCUGCAUGCCGCCGGGCGCCAUGCCUGCAGGUCGACUCUAGAAAACAUG”, for which the binding signal is 0.52 log2 enrichment (interaction score) with PUM1 PUF domain R8-LFN, 1.56 log2 enrichment (interaction score) with PUM1 PUF domain R3-YFV, 2.93 log2 enrichment (interaction score) with PUM1 PUF domain R4-RVF and 3.15 log2 enrichment (interaction score) in the test with PUM1 PUF domain R5-PRV.
